# Screening results: PubChem BioAssay, several laboratories
# Hits are enriched below; roughly 4.1% of the tested compounds scored in any of these assays.
# MEKK2 WT-MEK5 – raises or lowers MEK5 binding to wildtype human MEKK2 PB1 domain; Q9Y2U5; bead flow cytometry, Alexa488-MEK5 binding to MEKK2 WT; actives lie on both sides; binding response (% of control), % at 10 µM; actives 1.1% (n = 290,000); in the data active = binding response below about 67% or above about 130%
# MEKK2 mut-MEK5 – signal of MEK5 binding to mutant human MEKK2 PB1 domain; AID 1530; bead flow cytometry, Alexa488-MEK5 binding to MEKK2 mutant; percent response, % at 10 µM; actives 0.35% (n = 290,000); in the data active = percent response above about 24%, passing the limit was not always enough
# CHT allo act – human CHT allosteric activation; actives 0.49% (n = 310,000); B-score at 10 µM; AID 488977; CHT-expressing cells, membrane potential dye, choline EC20; hits give high values; LV-AA mutant CHT in HEK293 cells; Q9GZV3;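 active = initial fluorescence not abnormally high and integrated response B-score, plate-corrected, over 3 SD above library mean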
# Target sequence (Q9GZV3 whole entry, looked up): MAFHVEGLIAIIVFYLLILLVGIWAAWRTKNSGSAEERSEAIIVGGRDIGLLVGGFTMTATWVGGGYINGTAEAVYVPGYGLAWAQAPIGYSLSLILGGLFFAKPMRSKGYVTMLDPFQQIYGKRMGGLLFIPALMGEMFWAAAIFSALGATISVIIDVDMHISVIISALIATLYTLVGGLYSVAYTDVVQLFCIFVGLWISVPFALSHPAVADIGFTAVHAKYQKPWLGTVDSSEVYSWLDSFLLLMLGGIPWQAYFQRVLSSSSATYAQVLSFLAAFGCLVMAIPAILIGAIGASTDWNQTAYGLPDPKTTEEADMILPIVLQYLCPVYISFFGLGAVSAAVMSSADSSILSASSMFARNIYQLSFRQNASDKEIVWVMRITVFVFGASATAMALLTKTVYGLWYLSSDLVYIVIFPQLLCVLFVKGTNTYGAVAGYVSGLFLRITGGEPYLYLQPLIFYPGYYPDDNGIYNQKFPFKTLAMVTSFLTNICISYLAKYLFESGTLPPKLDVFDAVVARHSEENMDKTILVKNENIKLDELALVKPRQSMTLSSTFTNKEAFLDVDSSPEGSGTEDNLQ
# MEKK3 PB1 HTS – modulators (inhibitors or enhancers) of MEK5 binding to human MEKK3 PB1 domain | Q99759 | bead-based flow cytometry, Alexa488-MEK5 binding to MEKK3; actives lie on both sides; 0 = blocked by unlabeled MEK5, 100 = vehicle | binding response (% of control), % at 10 µM | actives 1.4% (n = 290,000) | AID 1529;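 active = binding response more than 3 SD above or below the average of its plate-row segment, actives on both sides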;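 also: Alexa488 bead fluorescence after subtracting the streptavidin-only scavenger bead signal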
# CHT inh – inhibits the human high affinity choline transporter | CHT-expressing cells, membrane potential dye, choline response; hits give low values | B-score at 10 µM | actives 0.86% (n = 310,000) | AID 488975;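 active = B-score over 3 SD under the library average, and starting fluorescence ratio not unusually high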;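 also: choline stimulus applied at its EC90 after an EC20 pre-addition; B-score computed on integrated fluorescence ratio after choline addition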
# SUMO Mot1 rescue – SUMOylation pathway inhibition by Mot1-301 growth rescue; growth rescue, % at 18.8 µM; AID 2716; S. cerevisiae Mot1-301 growth rescue, ATP luminescence, 38.5C; percent above DMSO median, 100 means doubled; actives 1% (n = 320,000);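 active = every valid replicate shows activation above 250% relative to neutral control wells; inactive = the rest, any valid replicate at or below 250%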;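 also: OY570 slx delta 5 strain wells were the positive control but not used for scaling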
# MEKK2wt confirm – raises or lowers MEK5 binding to wildtype human MEKK2, retest; shares compounds with MEKK3 PB1 HTS; actives 2.4% (n = 5,900); AID 1892; bead flow cytometry, Alexa488-MEK5 binding to MEKK2 WT; actives lie on both sides; binding response (% of control), % at 10 µM; in the data active = binding response below about 16% or above about 210%; inactive = in between
# MEKK2mut-MEK5 – signal of MEK5 binding to mutant human MEKK2, retest; shares compounds with MEKK3 PB1 HTS; bead flow cytometry, Alexa488-MEK5 binding to MEKK2 mutant; percent response, % at 10 µM; actives 2% (n = 5,900); AID 1893; in the data active = percent response mostly above about 71%, no sharp cut-off; inactive = mostly below about 38%;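 also: higher means compound restores mutant binding toward wildtype level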
# MEKK3 confirm – confirmation of inhibitors of MEK5 binding to human MEKK3. shares compounds with MEKK3 PB1 HTS. bead flow cytometry, Alexa488-MEK5 binding to MEKK3; hits give low values. binding response (% of control), % at 10 µM. actives 1.8% (n = 5,900). AID 1894;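 active = binding response below 72% of control, or above a set upper limit, though filed actives all read lower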;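 also: 100% = DMSO only wells and 0% = binding blocked by excess unlabeled MEK5; lower values mean stronger disruption of MEK5 binding to MEKK3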
# An asterisk follows results filed as active; i = inactive; x = no result shown; [ ] = another dose, or the depositor's remark.
SMILES,MEKK2 WT-MEK5,MEKK2 mut-MEK5,CHT allo act,MEKK3 PB1 HTS,CHT inh,SUMO Mot1 rescue,MEKK2wt confirm,MEKK2mut-MEK5,MEKK3 confirm
CCCc1cnc(NCCNCC(O)COc2ccc(Cl)c(Cl)c2)nc1 (stereo not drawn),144.0*,31.0,i,106.0,i,10.0,109.0,1.0,102.0
CCC(=O)C1CCCN(C(=O)c2ccc(OC3CCN(C(=O)CCOC)CC3)cc2)C1 (stereo not drawn),104.0,8.0,i,104.0,i,1.2,x,x,x
Cc1cc(S(=O)(=O)N2CCC3(CC2)OCCN3S(=O)(=O)c2cccs2)ccc1F,x,x,i,x,i,-15.3,x,x,x
Clc1ccc(CN2CCC(Cc3ccccc3)CC2)cc1,199.0*,59.0*,i,103.0,i,67.1,117.0,9.0,107.0
COc1ccc(Cn2c(SCc3ccc(C)cc3)nc3cc(OC)c(OC)cc3c2=N)cc1Cl,212.0*,71.0*,i,102.0,i,-15.5,208.0*,80.0*,102.0
O=C(NCC1(O)CCCCC1)C1CCC(=O)N(Cc2cccc(C(F)(F)F)c2)C1 (stereo not drawn),91.0,-8.0,i,95.0,i,-2.5,x,x,x
c1ccc(CSc2ccc(-c3cccs3)nn2)cc1,106.0,1.0,i,129.0*,i,-13.6,94.0,-1.0,92.0
C=CCNC(=O)CN(c1ccc(OC)cc1OC)S(C)(=O)=O,123.0,7.0,i,127.0*,i,-16.5,98.0,-2.0,100.0
COc1ccc(OC)c(Nc2c3c(nc4ccccc24)CCC3)c1,107.0,-1.0,i,103.0,i,7.8,x,x,x
CC[C@@]12C(=O)N(c3cccc(C)c3)C(=O)N1[C@H](c1ccc(OC)cc1)[C@@H]1C(=O)N(C(C)(C)C)C(=O)[C@@H]12,99.0,0.0,i,102.0,i,-25.7,x,x,x
COCC(O)CSc1nc(C)[nH]c1[N+](=O)[O-] (stereo not drawn),99.0,1.0,i,102.0,i,4.4,x,x,x
Cc1cccc(NC(=O)N2CCc3ccccc3C2)c1C,102.0,2.0,i,103.0,i,-5.9,x,x,x
O=C1C(=Cc2ccc(Br)o2)C(=O)c2ccccc21,98.0,0.0,i,138.0*,i,30.0,105.0,1.0,106.0
CCOC(=O)c1ccc(NC(=O)CSc2nnc(C3CCCCC3)n2C)cc1,96.0,7.0,i,126.0*,i,210.9,98.0,-2.0,97.0
N/C(CC(=O)NC1CCCCC1)=N\OCC(=O)Nc1ccc(Cl)c(Cl)c1,99.0,-8.0,i,92.0,i,5.0,x,x,x
CN1C2CCC1CC(NC(=O)c1cc(Cl)cc3[nH]cnc13)C2 (stereo not drawn),112.0,4.0,i,110.0,i,-14.3,x,x,x
Cc1ccc(-c2nnc(CCC(=O)N(C)Cc3nccs3)o2)s1,81.0,-14.0,i,82.0,i,23.9,x,x,x
Cc1ccc(CNC(=O)C2CC(=O)N(CCC(C)C)C2)cc1 (stereo not drawn),8.0*[inhibitor],-45.0,i,5.0*[inhibitor],i,15.0,99.0,-8.0,99.0
COc1ccc(CCN2CCC(Nc3nc4ccccc4n3Cc3ccc(F)cc3)CC2)cc1,150.0*,38.0*,i,67.0,i,50.5,179.0,33.0,102.0
N#Cc1ccc(-c2nc3ccc(Br)cc3c(=O)n2O)cc1,101.0,0.0,i,103.0,i,-21.7,x,x,x
Cc1ccc(S(=O)(=O)N2CCCOC2)cc1,84.0,-8.0,i,79.0*[inhibitor],i,-5.4,105.0,8.0,102.0
O=S(=O)(Cc1ccccc1)N1CCC(N2CCN(c3ccccc3)CC2)CC1,117.0,5.0,i,133.0*,i,-21.0,111.0,4.0,104.0
CC1CC(=O)C2=C(C1)Nc1ccccc1SC2c1ccc(F)cc1 (stereo not drawn),106.0,1.0,i,130.0*,i,-2.9,99.0,2.0,106.0
Cc1ccccc1NC(=O)CSc1ccc(-c2ccc(-n3cccn3)cc2)nn1,x,x,i,x,i,-2.3,x,x,x
Cc1ccc(C)c(-n2c(SCC(=O)Nc3nnc(C)s3)nnc2-c2ccoc2C)c1,2.0*[inhibitor],-21.0,i,2.0*[inhibitor],i,-12.0,109.0,16.0,110.0
SMILES,MEKK2 WT-MEK5,MEKK2 mut-MEK5,CHT allo act,MEKK3 PB1 HTS,CHT inh,SUMO Mot1 rescue,MEKK2wt confirm,MEKK2mut-MEK5,MEKK3 confirm
CCOC(=O)COn1c(=O)c(-c2cccs2)[n+]([O-])c2ccccc21,26.0*[inhibitor],-8.0,i,15.0*[inhibitor],i,16.0,102.0,4.0,102.0
CC(C)C1Cc2c(C#N)c(N)sc(=S)c2CO1 (stereo not drawn),48.0*[inhibitor],-5.0,i,85.0,i,-12.9,74.0,-12.0,96.0
CCN1CCN(Cc2ccc(NC(=O)c3ccc(C)c(NC(=O)c4csc(-c5ccncc5)n4)c3)cc2C(F)(F)F)CC1,141.0*,9.0,i,101.0,i,92.4,172.0,38.0,104.0
Nc1[nH]nc2c1NN(c1ccc(Cl)cc1Cl)N2,88.0,-5.0,i,84.0,i,-6.1,x,x,x
COc1ccc2c(CC(=O)Nc3ccccc3OC)coc2c1,99.0,-1.0,i,103.0,i,-1.2,x,x,x
O=C(NNc1cccc(Cl)c1)c1cccnc1Oc1ccccc1,85.0,-28.0,i,87.0,i,219.2,x,x,x
CC(C)C[C@H](NC(=O)c1[nH]cnc1C(=O)N[C@@H](C)c1ccccc1)C(=O)OCc1ccccc1,1.0*[inhibitor],1.0,i,1.0*[inhibitor],i,4.3,102.0,-2.0,105.0
CC(C)C(OC(=O)c1cc2sccc2n1C)C(=O)NCC1CCCO1 (stereo not drawn),-2.0*[inhibitor],-26.0,i,1.0*[inhibitor],i,-11.5,97.0,-9.0,98.0
CCc1nc2ccccc2n1Cc1ccc(F)cc1,102.0,-2.0,i,100.0,i,-4.4,x,x,x
COc1ccc(Nc2nc(N)nc(CSCCO)n2)cc1,135.0*,13.0,i,115.0,i,2.3,99.0,-1.0,101.0
CC(C)n1cc(CN2CCC(C(=O)Nc3cccc(-c4cccc(Cl)c4)c3)CC2)cn1,183.0*,34.0*,i,107.0,i,10.1,203.0,73.0*,117.0
